Measured values published in PubChem BioAssay.
Activity calls are given as the source filed them.

How the values were obtained:
Albumin (Bos taurus) = Albumin (Bos taurus) (UniProt P02769); experiment: bovine serum albumin binders on microarray, profiling panel, artefact control for SMM control protein annotation, biochemical, small-molecule microarray, Alexa647 label, 635/667 nm fluorescence (AID 1118); settings: BSA-A647 binding, fluorescence 635 nm, higher = more signal;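 also: score merges 667 nm emission intensity and signal-to-noise per printed compound spot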
[1] = small-molecule microarray binders of probe aXIP, primary screen, biochemical, NeuroSMM set, 635/667 nm fluorescence (AID 1119); settings: higher = more signal, called active from +8 up or from −8 down;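 also: probe is the protein aXip251-270 applied at 1 µg/mL to compound-printed slides; binding of probe to printed compounds measured as 667 nm fluorescence plus signal to noise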
[2] = small-molecule binders of probe aNOTCH3, primary screen, biochemical, small-molecule microarray, 635/667 nm fluorescence (AID 1120); settings: higher = more signal;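 also: probe is a biotin-tagged antibody raised against NOTCH3 rather than NOTCH3 protein; score merges spot fluorescence near 667 nm with spot signal to noise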
[3] = small-molecule binders of probe aNOTCH2, primary screen, biochemical, small-molecule microarray, 635/667 nm fluorescence (AID 1121); settings: higher = more signal;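 also: score merges feature fluorescence read at 667 nm with its signal to noise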
[4] = target: Carbonic anhydrase 2 (Homo sapiens) (UniProt P00918); experiment: CAII small-molecule binders, profiling panel, biochemical, small-molecule microarray, Alexa647-labelled CAII (AID 1122); settings: CAII-A647 binding fluorescence, higher = more signal
[5] = COS7 lysate on small-molecule microarray, probe aHis, 635 nm (AID 1123); settings: COS7 cell lysate, fluorescence, higher = more signal;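 also: z-score combines 667nm fluorescence intensity with signal-to-noise per printed compound spot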
[6] = compound binding in COS7 lysate, probe aLAP1, primary screen, cell lysate, small-molecule microarray (AID 1124); settings: probe aLAP1, fluorescence, higher = more signal;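 also: lysate comes from COS7 cells expressing LAP1 and is applied at 0.3 µg/mL; score merges spot fluorescence near 667 nm with signal-to-noise over triplicate slides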
Sam68 (KHDRBS1) = experiment: Sam68 small-molecule binders, primary screen, biochemical, small-molecule microarray, 635 nm fluorescence (AID 1125); settings: small-molecule microarray binding, higher = more signal;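 also: score merges 667 nm channel intensity with signal to noise over triplicate slides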
[7] = tested on: Chordin-like protein 2 (CHRDL2); experiment: CHRDL2 small-molecule binders, primary screen, biochemical, small-molecule microarray, 635 nm fluorescence (AID 1126); settings: small-molecule microarray binding, fluorescence 635 nm; higher = more signal;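 also: printed compound slides probed with Chrdl2 protein at 4 µg/mL for 1 h at 4 C; score merges 667 nm emission intensity with signal to noise over three replicate slides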
[8] = target: Concanavalin-A (Canavalia ensiformis) (UniProt P02866); experiment: ConA small-molecule binders, primary screen, artefact control for SMM control protein annotation, biochemical, small-molecule microarray, Alexa647 label, 635 nm (AID 1127); settings: ConA-A647 binding fluorescence, higher = more signal;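 also: z combines 667 nm emission intensity with signal-to-noise across three replicate slides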
Sequence of Concanavalin-A (Canavalia ensiformis) (P02866 whole entry, looked up): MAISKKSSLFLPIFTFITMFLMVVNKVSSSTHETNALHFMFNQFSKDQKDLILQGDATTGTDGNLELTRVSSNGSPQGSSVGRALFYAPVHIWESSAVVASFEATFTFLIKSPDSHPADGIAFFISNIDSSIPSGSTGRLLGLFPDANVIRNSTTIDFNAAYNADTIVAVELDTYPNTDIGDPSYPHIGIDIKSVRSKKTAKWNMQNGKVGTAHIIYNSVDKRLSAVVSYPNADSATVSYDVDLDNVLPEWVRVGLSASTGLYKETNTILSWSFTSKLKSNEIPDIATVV

Sequence of Albumin (Bos taurus) (P02769 whole entry, looked up): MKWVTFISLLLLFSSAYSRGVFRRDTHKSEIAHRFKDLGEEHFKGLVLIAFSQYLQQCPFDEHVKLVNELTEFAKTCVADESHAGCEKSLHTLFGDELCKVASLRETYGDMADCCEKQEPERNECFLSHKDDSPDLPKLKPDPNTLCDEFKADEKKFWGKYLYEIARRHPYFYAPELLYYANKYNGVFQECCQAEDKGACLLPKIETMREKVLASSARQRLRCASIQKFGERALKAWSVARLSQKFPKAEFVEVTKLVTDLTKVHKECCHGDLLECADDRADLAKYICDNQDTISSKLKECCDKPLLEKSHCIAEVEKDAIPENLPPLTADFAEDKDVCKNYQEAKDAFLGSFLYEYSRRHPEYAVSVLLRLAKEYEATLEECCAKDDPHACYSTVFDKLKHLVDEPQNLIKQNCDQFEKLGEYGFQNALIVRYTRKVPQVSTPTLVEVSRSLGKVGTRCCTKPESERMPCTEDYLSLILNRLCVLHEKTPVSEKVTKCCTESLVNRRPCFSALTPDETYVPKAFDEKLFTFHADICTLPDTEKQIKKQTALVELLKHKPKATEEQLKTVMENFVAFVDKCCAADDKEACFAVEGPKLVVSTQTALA

SMILES | composite z-score (Albumin (Bos taurus)) | composite Z-score [1] | composite z-score [2] | composite z-score [3] | composite z-score [4] | composite z-score [5] | composite z-score [6] | composite z-score (Sam68 (KHDRBS1)) | composite z-score [7] | composite z-score [8]
COc1ccc(NN2C(C(O)c3ccco3)C=CC3C(=O)N(C4CCCCC4)C(=O)C32)cc1 (stereo not given) | 0.749 | 0.0786 (inactive) | 0.353 | -0.115 | 0.377 | 1.44 | 0.564 | 1.32 | 0.0446 | 1
CCOC(=O)C[C@H]1[C@H](OC(=O)c2ccc(-c3ccccc3)cc2)[C@@H](NC(=O)c2ccc3ccccc3n2)c2cc(OCCCO)ccc2N1C(=O)c1ccccc1 | 0.58 | -0.202 (inactive) | 0.0916 | -0.0613 | 0.14 | 0.554 | 0.0488 | 1.25 | 0.423 | 1.04
Cc1ccc(S[C@]2(C(=O)NCC(C)C)CC(=O)N(Cc3ccccc3Cl)[C@@H]2c2ccc(CO)cc2I)cc1 | -0.253 | 0.0894 (inactive) | -0.179 | -0.127 | 0.763 | 0.363 | 0.142 | 0.245 | -0.332 | -0.395
O=C(N1CCCCC1)[C@@]1(Cc2ccccc2)COC(c2ccc(OCCCO)cc2)=N1 | 0.874 | 0.986 (inactive) | 0.501 | 0.313 | 0.714 | 2.44 | 0.409 | 1.33 | -0.729 | 0.892
C=C(COC)/C(=C/C[C@@H](OC(=O)c1ccncc1)c1ccc(CO)o1)c1cnc2ccccc2c1 | 0.516 | 1.35 (inactive) | 0.412 | -0.14 | 0.951 | 0.831 | 0.589 | 1.3 | 1.47 | 1.23
C=C1C2CC3C(=C4C(CO[C@@H]4[C@H]4CCCN4S(=O)(=O)c4ccccc4[N+](=O)[O-])C4C(=O)N(C)C(=O)C34)CC2C(=O)N1C (stereo not given in full) | 0.873 | 0.79 (inactive) | 0.0897 | -0.078 | 0.155 | 0.5 | -0.0918 | -0.184 | 0.0301 | 0.131
COC(=O)[C@@]1(Cc2ccc(OC)cc2)[C@H]2c3cc(C(=O)N(C)C)n(Cc4ccccc4)c3C[C@H]2CN1C(=O)c1ccccc1 | 0.864 | -0.96 (inactive) | 0.0372 | -0.0505 | 0.366 | 1.86 | 0.421 | 0.92 | -0.393 | 0.435
